Pf growth 48h: P. falciparum growth inhibition at 48 hours (one generation); P. falciparum luciferase growth in erythrocytes, 48 h; Potency, µM (series often up to 28.7 µM), usual class: inhibitors; 310,000 compounds, 5.9% hits; AID 504832
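Cell-based growth assay: transgenic P. falciparum expressing firefly luciferase, cultured in red cells within RPMI 1640 containing 0.5% w/v Albumax, 24 mM bicarbonate and gentamycin. A drop in luciferase activity indicates inhibition.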
Shiga toxin inh: inhibitors of Shiga toxin in Vero cells; Vero cells, Shiga toxin protein synthesis inhibition reporter; inhibition, % at 38.7 µM; 290,000 compounds, 9.2% hits; AID 2315; in the data active = inhibition mostly above about 28%, no sharp cut-off; inactive = mostly below about 43%
Lassa entry inh: blocks Lassa virus binding to or entry into cells. AID 540256. Lassa virus pseudotype entry inhibition, cell reporter. 300,000 compounds, 1.2% hits. Potency, µM (doses to about 37.9 µM), most hits filed as inhibitors; calls by dose curve; tested in HEK293 cells; also: nearly all actives have a fitted effect of over 50% in size
CHX counter: counter-screen for Shiga toxin inhibitors: cycloheximide protein synthesis inhibition | cell reporter, cycloheximide protein synthesis inhibition counterscreen | max response, % | 300,000 compounds, 12% hits; in the data active = max response mostly above about 13%, no sharp cut-off; inactive = mostly below about 14%; also: read at 38.3 µM for the half of the compounds with a filed dose
Marburg entry inh: inhibitors of Marburg virus binding or cell entry; 300,000 compounds, 1.8% hits; Marburg virus pseudotyped entry inhibition, cell reporter; AID 540276; Potency, µM (doses to about 37.8 µM), actives largely listed as inhibitors; calls by dose curve; tested in HEK293 cells
Pf growth 96h: P. falciparum growth inhibition at 96 hours; P. falciparum luciferase reporter growth, 96 h; 320,000 compounds, 6.9% hits; Potency, µM (top dose mostly 28.7 µM), actives largely listed as inhibitors
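Luminescence readout: decreased luciferase signal marks inhibited growth of reporter-expressing P. falciparum in infected red cells (2% hematocrit, 0.05% parasitemia final), exposed to compound two generations (96 h, 37 C, 5% CO2).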
Numbers stand for hits; – = inactive; ? = inconclusive; · = not tested or not shown; [ ] = dose if it differs, or a comment. Shown are actives, neighbours in structure and some others; about 19% of the full set was active somewhere. Unless noted, calls follow the shape of the dose curve; as a rule, active = well fitted inhibition curve with a large enough effect; inconclusive = small, poorly fitted or top-dose-only effect, or another doubt; inactive = no such curve, though single readings can be large or run the other way.

SMILES | Pf growth 48h | Shiga toxin inh | Lassa entry inh | CHX counter | Marburg entry inh | Pf growth 96h
Cc1nc(SCc2cccc(F)c2)c2oc3ccccc3c2n1 | 10.4µM | – | – | – | – | ?
c1ccc(-n2cc(CN3CCCC3)c(-c3ccc4c(c3)OCO4)n2)cc1 | 5.2µM | – | ? | – | ? | ?
O=C(Nc1cccc(-n2cccn2)c1)C1CCCN(Cc2ccccc2F)C1 (stereo unspecified) | ? | – | · | – | · | ?
CCOC(=O)c1ccc(NC(=O)CSc2nc3c(c(=O)n2CC)SC(C)C3)cc1 (stereo unspecified) | 10µM | – | · | – | · | 9.3µM
Cc1cccc(CS(=O)(=O)Cc2ccc(C(=O)NCCCN3CCCC3)o2)c1 | · | – | – | – | – | ?
O=C(Nc1ccccc1C(F)(F)F)NC1CCCCCCC1 | · | – | – | – | – | ?
Cc1ccc2c(c1)-c1nc3ccccc3cc1C2=NC1CCCCC1 | – | 85 | ? | 55 | ? | –
Brc1cc2c(cc1/C=N/Nc1nc(N3CCOCC3)nc(N3CCOCC3)n1)OCO2 | ? | – | – | – | ? | –
Cc1ccc(S(=O)(=O)c2c(COC(=O)c3ccccc3Cl)c(-c3ccccc3)nn2C)cc1 | · | – | – | – | ? | 6.6µM
COCCCNC(=O)CNC(=S)N(Cc1ccccc1)Cc1cccnc1 | – | – | – | – | – | 10µM
COc1ccc(/C=N/Nc2nc(=O)[nH]nc2C)cc1OC | ? | 65.6 | ? | 33.1 | ? | ?
O=C(NNC(=O)C1COc2ccccc2O1)c1ccccc1 (stereo unspecified) | – | – | – | – | – | –
CCOc1ccc(OCC)c(S(=O)(=O)N2CCOCC2)c1 | – | – | – | – | – | ?
CC(C)(C)c1nc(CN2CCOCC2)cc(CN2CCOCC2)c1O | · | – | – | – | – | ?
O=C(CCS(=O)(=O)c1nc(-c2ccc3c(c2)OCO3)cc(C(F)(F)F)n1)Nc1ccccc1F | · | · | ? | · | – | ·
CC12CCC(C(=O)N3CCOCC3)([C@H](Br)C1=O)C2(C)C (stereo partly specified) | – | – | ? | – | – | –
CCC(c1nnnn1CCc1ccccc1)N(Cc1ccco1)Cc1cc2c(C)ccc(C)c2[nH]c1=O (stereo unspecified) | ? | – | ? | – | 14µM | –
c1ccc(C2=NC(c3ccccc3)N=C(c3ccccc3)N2)cc1 | ? | – | – | – | ? | –
COc1ccccc1C(=O)Nc1sc2c(c1C(N)=O)CCCC2 | – | – | – | – | – | ?
O=C(CC(=O)c1ccccc1)Nc1ccc2c(c1)OCCO2 | – | 74 | 8.9µM | 43 | ? | –
CCc1ccccc1NC(=S)N(CCCN1CCOCC1)Cc1cccs1 | – | – | – | – | – | 2.62µM
CSc1nnc(-c2ccccc2Cl)n1N | – | – | – | – | – | 10µM
C/C(=N/NC(=O)c1ccc(Cl)cc1Cl)c1cccnc1 | – | – | · | 29 | · | –
O=C(Nc1cccc(NC(=O)c2cccs2)c1)c1ccc2c(c1)OCCO2 | – | 21 | – | 23 | – | –
Oc1ccccc1-c1cc(-c2ccccc2Cl)[nH]n1 | – | 101 | 10µM | 25 | – | ·
SMILES | Pf growth 48h | Shiga toxin inh | Lassa entry inh | CHX counter | Marburg entry inh | Pf growth 96h
Cc1ccc(O)c(-c2cc(-c3ccccc3C)[nH]n2)c1 | ? | 32.5 | ? | – | ? | –
COc1ccccc1CNS(=O)(=O)c1ccc2c(c1)oc(=O)n2C | · | – | · | – | · | –
Cc1ccc(-c2csc(NC(=O)CN3C(=O)CCC3=O)n2)cc1 | ? | – | · | – | · | –
CC(=O)N1CCN(C(=S)NCCc2ccccc2)CC1 | – | – | – | – | – | –
COc1ccccc1CNC(=O)COC(=O)c1c[nH]c2ccccc12 | – | · | ? | · | ? | –
O=C(N/N=C/c1ccc(Cl)cc1)c1n[nH]c2c1CCCC2 | – | 83 | ? | 41 | ? | –
CCN1CCN(S(=O)(=O)c2ccc(Cl)c(C(=O)Nc3ccccc3N3CCCC3)c2)CC1 | ? | · | – | · | – | ?
CCc1ccc(-c2nn(CC(=O)NC3CCCCC3)c3c2cnc2ccc(OC)cc23)cc1 | · | · | – | · | · | ·
O=S(=O)(c1cccc(C(F)(F)F)c1)N1CCC(c2cc(-c3cccc4ccccc34)n[nH]2)CC1 | ? | – | ? | – | ? | 10µM
COc1cccc(S(=O)(=O)NCc2ccc(C(=O)N3CCN(Cc4ccccc4)CC3)cc2)c1 | – | – | ? | – | ? | ?
CN(C)N1C(N)=C(C#N)C(c2ccsc2)C2=C1CCCC2=O (stereo unspecified) | ? | – | – | – | – | 9.3µM
COC(=O)c1ccc(NC(=O)c2ccc(F)cc2)o1 | – | – | – | – | – | –
COc1cccc(-c2cc(C(=O)N3CCc4ccccc4C3)[nH]n2)c1 | – | 38 | · | 26 | · | ?
Cc1ccc2oc(C(=O)N(C)CCC(O)c3ccccc3)c(C)c2c1 (stereo unspecified) | – | 22 | ? | – | – | ?
CC(/C=C/c1ccccc1F)=N\NC(=O)C(C)C | – | 42 | – | 35 | ? | –
c1cc2c(c(NCc3ccncc3)c1)CCCC2 | 10µM | – | · | – | – | ·
Cc1cc(C)n2cc(COc3ccc4ccccc4c3)nc2n1 | – | 66 | ? | 53 | ? | –
Cc1oc(-c2ccc(F)cc2)nc1CN1CCCC(C(=O)N2CCOCC2)C1 (stereo unspecified) | – | – | – | – | – | –
Cc1ccc(N(C)S(=O)(=O)c2cccc(C(=O)NC3CC(C)(C)NC(C)(C)C3)c2)cc1 | ? | · | – | · | ? | ?
CC(C)C1O/C(=N/C(=O)Nc2ccc(Cl)c(Cl)c2)NC1=O (stereo unspecified) | 12µM | – | – | – | – | ?
O=C(NC1CCCCC1)C(c1ccc(F)cc1)N(CCCN1CCOCC1)C(=O)c1ccc(CN2CCOCC2)o1 (stereo unspecified) | ? | – | – | – | – | –
CC(=O)c1ccc(NC(=O)c2cc(Cl)sc2Cl)cc1 | – | 32 | – | 40 | – | –
O=C(Nc1cccc(-c2nnc(-c3ccccc3)o2)c1)C1CCCCC1 | – | – | – | – | – | –
CCOC(=O)Cc1ccc(NC(=O)Nc2ccccc2OCc2cc(=O)n3ccccc3n2)cc1 | · | · | – | · | · | ·
Cn1c2ccc(F)cc2c2ncn(Cc3ccco3)c(=O)c21 | · | – | – | – | – | –
COc1cccc(CN(C(=O)c2ccco2)C(C(=O)NC2CCCC2)c2cccnc2)c1 (stereo unspecified) | – | – | – | – | – | –
O=C(CC1N=C2c3ccccc3N=C(SCc3ccc(Cl)cc3)N2C1=O)NCc1ccco1 (stereo unspecified) | 3.29µM | – | – | 20.5 | – | ·
c1coc(-c2nnc(NC3=NCCC3)o2)c1 | – | 66 | ? | 29 | ? | ?
CCCc1ccc(-c2cc(C(=O)Nc3ccc([N+](=O)[O-])cn3)c3ccccc3n2)cc1 | – | 16.8 | – | 21.4 | – | ?
Cc1ccn(-c2cc(O)c(-n3ccc(C)n3)cc2O)n1 | – | – | · | 14 | · | –
